# Source: PubChem BioAssay (National Center for Advancing Translational Sciences (NCATS))
# A selection: hits, their analogues and other compounds. The true share with any hit is near 11%.
# IMPase Li cell: membrane-permeable IMPase blocker, potentiated with lithium; CHO-M1 cells, IP1 TR-FRET (IP-One), carbachol + lithium; Potency, µM (titrated, usually from 59.4 µM), for inactives: at the highest dose activity, negative = IMPase inhibition, hits mostly inhibitors; 210,000 tested, 0.35% active; active = well fitted inhibition curve with a large enough effect; inconclusive = small, poorly fitted or top-dose-only effect; inactive = no such curve, though single readings can be large or run the other way;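 also: IP1 builds up when IMPase is blocked and the TR-FRET signal falls; potency is read from the fitted curve at half-maximal effect; plate controls were basal vehicle for no effect and high inhibitor control for full effect; nearly all actives have a fitted effect of over 50% in size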
#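 CHO-M1, 2000 cells/well, 16–30 h culture; cpd + low Li+, 30 min 37C; lysis with d2-IP1/Eu-anti-IP1 Ab, 10 min RT; TR-FRET 665/620 ratio and 620 channel; AC50 via Hill.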
# IMPase cell inh: membrane-permeable compound that blocks inositol monophosphatase; P97697; CHO-M1 cells, IP1 accumulation, HTRF TR-FRET ratio; inhibition (IP1 accumulation), % at 46.1 µM; 120,000 tested, under 10 active; active = well fitted curve in the direction sought with a large enough effect in the signal ratio, not every such curve was filed as active; inconclusive = small, poorly fitted or top-dose-only effect, or a change in a side signal; inactive = no such curve, though single readings can be large or run the other way; the % refers to the signal ratio;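 also: cells stimulated with carbachol in lithium chloride buffer; plate controls were DMSO basal wells for no effect and reference inhibitor wells for full effect; higher means more IMPase inhibition seen as more IP1 and lower FRET ratio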
# Target sequence (P97697 whole entry, looked up): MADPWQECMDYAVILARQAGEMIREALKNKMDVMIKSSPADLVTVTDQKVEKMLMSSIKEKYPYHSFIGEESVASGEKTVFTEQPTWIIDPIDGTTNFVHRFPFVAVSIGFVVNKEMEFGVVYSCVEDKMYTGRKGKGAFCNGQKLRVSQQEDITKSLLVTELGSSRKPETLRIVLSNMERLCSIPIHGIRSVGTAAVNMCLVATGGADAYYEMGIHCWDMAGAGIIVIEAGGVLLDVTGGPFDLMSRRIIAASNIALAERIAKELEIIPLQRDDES
#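 Elevated IP1 in lysates lowers TR-FRET signal (665/620 ratio and 620 channel reported). Cells were CHO-M1, given carbachol (50 uM as added) plus 50mM LiCl, pH 7.4, 30 min, 37C; compounds titrated up to 46 uM; AC50 by Hill equation.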
# PNC assembly inh: perinucleolar compartment assembly inhibition; PC3M PTB-GFP, PNC prevalence imaging, 16 h; stronger effect = lower value; 140,000 tested, 3.1% active; activity change (PNC), negative = inhibition, % at 10 µM;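 active = readout at or below -70, meaning at least 70% loss of cells showing the perinucleolar compartment, a nuclear body marking cancer cells; inconclusive = readout between -30 and a set limit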;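 also: plate controls were DMSO wells for no effect and camptothecin positive control wells for full effect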
#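 Read-out is percentage of cells bearing a perinucleolar compartment, from automated 20x imaging of fixed, Hoechst-stained PC3M PTB-GFP cells. Cells were seeded 4 h, then exposed 16 h to compound (23 nl of library stock) in duplicate plates.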
# ALDH1A1 block: ALDH1A1 (human) enzyme inhibition; P00352; 220,000 tested, 7.3% active; Potency, µM (highest dose often 75.3 µM), for inactives: top-dose activity, negative = inhibition, hits mostly inhibitors; Purified ALDH1A1, NADH fluorescence, propionaldehyde substrate;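 also: potency is read from the fitted curve at half-maximal effect; plate controls were no enzyme wells and a reference inhibitor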
# Target sequence (P00352 whole entry, looked up): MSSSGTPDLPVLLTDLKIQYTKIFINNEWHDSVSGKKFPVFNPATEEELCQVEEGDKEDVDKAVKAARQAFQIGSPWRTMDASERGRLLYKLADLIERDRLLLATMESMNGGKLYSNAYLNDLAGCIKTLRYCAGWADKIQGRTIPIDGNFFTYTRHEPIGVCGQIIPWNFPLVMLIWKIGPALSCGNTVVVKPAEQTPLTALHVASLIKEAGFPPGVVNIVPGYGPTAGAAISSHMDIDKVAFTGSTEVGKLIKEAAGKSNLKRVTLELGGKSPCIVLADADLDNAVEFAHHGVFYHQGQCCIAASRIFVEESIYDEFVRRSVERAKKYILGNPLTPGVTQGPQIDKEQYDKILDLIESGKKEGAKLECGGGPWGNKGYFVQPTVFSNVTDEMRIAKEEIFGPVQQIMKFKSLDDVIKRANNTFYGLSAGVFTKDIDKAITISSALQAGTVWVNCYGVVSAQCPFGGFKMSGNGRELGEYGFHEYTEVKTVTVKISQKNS
# HPGD block: blocks human HPGD enzyme activity; P15428; purified HPGD, NADH fluorescence kinetic, PGE2 substrate; 150,000 tested, 4.3% active; Potency, µM, inactives show at the top dose activity change, negative = inhibition, actives largely listed as inhibitors; also: potency is read from the fitted curve at half-maximal effect
#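 20 nM HPGD preincubated 15 min at room temperature with compound in 50 mM Tris-HCl pH 8, 0.01% Tween 20. Started with 1 mM NAD+ and 30 uM prostaglandin E2; NADH fluorescence (360/450 nm) read 5 times over 30-s intervals, last minus first.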
# * hit, by the source's call; ? = inconclusive; nt = no result shown; [ ] = remark or other dose. Unless noted, calls follow the shape of the dose curve; as a rule, active = well fitted inhibition curve with a large enough effect (not every such curve was filed as active); inconclusive = small, poorly fitted or top-dose-only effect, or another doubt; inactive = no such curve, though single readings can be large or run the other way. Unless noted, % is scaled to controls: 0 for no effect and ±100 for the full control effect.
SMILES,IMPase Li cell,IMPase cell inh,PNC assembly inh,ALDH1A1 block,HPGD block
Cc1ccc2c(c1)C1CCCC3C1N2CC(=O)N3Cc1ccccc1 (stereo not given),17%[38.3 µM],1,?,22µM*,-23%
O=C(O)c1ccc(Cl)c(S(=O)(=O)Nc2ccccc2)c1,nt,nt,nt,8%,-2%
COC(=O)C/C=C/[C@@H](C)[C@@H](/C=N/OCC[C@@H]1C=C[C@H](OC(C)=O)[C@@H](COC(C)=O)O1)NS(=O)(=O)c1ccc(C)cc1,6%,nt,37,?,?
COc1cc(C2Nc3ccccc3-c3nnc(SCc4ccc(C)cc4)nc3O2)cc(OC)c1O (stereo not given),nt,21,nt,nt,nt
CC(C)C1OC2c3cccc4cccc(c34)C2N1c1ccccc1 (stereo not given),1%,nt,-14,25µM*,-7%
COc1ccc2c(c1)c1ncn(CCCN3CCOCC3)c(=O)c1n2C,4%[38.3 µM],-4,7,?,?
COc1ccccc1OCC(=O)N(Cc1cccs1)C1CCS(=O)(=O)C1 (stereo not given),nt,-6,nt,nt,nt
CN(C)S(=O)(=O)c1ccc(NC(=O)CN2CCCc3ccccc32)cc1,13%,nt,nt,18µM*,nt
CN(C)CC(=O)N1c2ccccc2CCc2ccc(NC(=O)c3ccc(N)cc3)cc21,45%[38.3 µM],4,-85*,?,-13%
COC(=O)/C(=C1/OC(=O)C(c2ccccc2)=C1O)c1ccccc1,4%,nt,nt,0%,-12%
O=c1c2ccccc2sn1-c1nccs1,13%,nt,nt,13µM*,nt
O=C1Nc2ccccc2S/C1=C/NCc1ccccc1Cl,7%,nt,nt,4.5µM*,nt
O=C(Nc1ccc(OCc2ccccc2)cc1)c1cccnc1,27%[38.3 µM],8,-112*,9%,-19%
Cc1nc(N2CCN(C(=O)c3ccco3)CC2)c2c3c(sc2n1)CCC3,-10%[38.3 µM],2,-6,?,28µM*
N#CCCn1c(=O)c(-c2ccccc2)nc2cnc(N3CCOCC3)nc21,-13%,nt,nt,?,nt
CN(CC(=O)N1CCCCCC1)S(=O)(=O)c1ccc(Br)s1,3%[38.3 µM],8,32,?,22µM*
O=C(CSc1nc2nn(-c3ccccc3)c(=O)c-2c2n1CCCCC2)NCCc1ccccc1,22%,nt,nt,-4%,nt
CCc1cccc(C)c1Nc1c(-c2cccs2)nc2nc(C)cc(C)n12,nt,-4,nt,nt,nt
COc1cc(NC(=O)C2=C(N3CCOCC3)/C(=C\c3ccc(N(C)C)cc3)CCC2)cc(OC)c1OC,0%,nt,3,18µM*,-8%
COc1ccc(C2CC(=O)N3CN(c4ccc(C)c(Cl)c4)CSC3=C2C#N)cc1OC (stereo not given),?,-16,14,7.9µM*,?
COc1ccc(/C=C2\CCC/C(=C\C=N\N(C)C)C2=O)cc1,30%,nt,nt,4µM*,nt
CCN1/C(=C2\OC(=S)N(C)C2=O)Sc2ccccc21,11µM*,-7,-19,-18%,-21%
COc1ccccc1-c1cncnc1NCCNC(C)=O,-4%,nt,nt,-1%,nt
O=C(NC(=S)Nc1ccc(N2CCCC2)cc1)c1ccccc1[N+](=O)[O-],4%,nt,-83*,?,-11%
Cc1cccc(S(=O)(=O)C(C#N)c2nc3ccccc3nc2N2CC(C)OC(C)C2)c1 (stereo not given),-5%[38.3 µM],-10,?,?,-5%
SMILES,IMPase Li cell,IMPase cell inh,PNC assembly inh,ALDH1A1 block,HPGD block
O=C(/C=C/c1ccccc1)Nc1cccc(S(=O)(=O)Nc2ccccc2F)c1,20%,nt,-7,0.79µM*,2µM*
COCCn1c(=O)c(-c2cn(C)c3ccccc23)nc2cnc(Oc3cccc(Cl)c3)nc21,-20%,nt,nt,0%,nt
COc1cccc(C(=O)N/N=C/C(Br)=C/c2ccccc2)c1,-6%,nt,3,15%,-25%
Cc1noc(C)c1CSc1ccc2ccccc2n1,7%,4,-119*,-1%,-22%
Cc1ccccc1Nc1nc(N)nc(COC(=O)c2cccc(S(=O)(=O)N(C)C)c2)n1,6%,nt,-21,-7%,-8%
Cc1ccc(-c2noc(CCC(=O)N(C)c3ccccc3C)n2)cc1,6%[38.3 µM],?,13,-4%,14µM*
CN1CCc2ccccc2[C@@H]1Cc1ccccc1NC(=O)c1sc2ccccc2c1Cl,7%,nt,nt,2%[13.5 µM],-5%
CCCNC(=O)NC(=O)COC(=O)c1ccc(S(=O)(=O)N(C)c2ccccc2OC)cc1,27%,nt,nt,13µM*,nt
COc1ccc(-c2nc3cnc(N4CCOCC4)nc3n(Cc3cccs3)c2=O)cc1,2µM*,nt,nt,?,nt
CCCCCn1c(CN2CCN(c3cc(Cl)ccc3C)CC2)nc2c1c(=O)[nH]c(=O)n2C,13%[38.3 µM],7,-16,14µM*,-12%
O=C(CCl)NCCCCCCCCCNC(=O)CCl,2%,nt,?,0.18µM*,-10%
CCc1ccc(CNC(=O)CN2C(=O)COc3ccccc32)cc1,6%[38.3 µM],-1,?,-3%,-13%
Nc1ccc(C(=O)n2c3ccccc3c3ccccc32)cc1,-8%,4,?,11µM*,32µM*
CCN(C(=O)COC(=O)c1cc([N+](=O)[O-])ccc1N1CCCCC1)C1CCS(=O)(=O)C1 (stereo not given),4%,nt,nt,14µM*,nt
Cc1ccc(C(=O)O[C@@H](C(=O)O)[C@@H](OC(=O)c2ccc(C)cc2)C(=O)O)cc1 (tested in a mixture with another compound),nt,6,nt,nt,nt
COCC(=O)N1CCC[C@@]2(CCN(Cc3nccs3)C2)C1,3%,nt,nt,5%,-10%
COc1ccc(NC(=O)Cn2c(=O)n(Cc3ccco3)c(=O)c3cc(OC)c(OC)cc32)cc1,nt,2,nt,nt,nt
O=C1OC(c2ccccc2)/C(=C(/O)c2ccccc2)C1=O (stereo not given),?,-15,?,0.79µM*,-18%
Cn1ccnc1SCC(=O)Nc1ccc2c(c1)OCO2,-11%,nt,nt,14µM*,nt
CC1(C)[C@@H]2CC[C@@](C)(C2)[C@H]1OC(=O)c1ccccc1C(=O)O,1%,nt,nt,-2%[13.5 µM],-7%
CCCOc1ccc(NC(=O)CC2C(=O)N(C)C(=S)N2Cc2cccs2)cc1 (stereo not given),6%,-1,-119*,?,-23%
COc1ccc(C(=O)NCC(=O)Nc2cccc(S(=O)(=O)NCc3ccco3)c2)cc1OC,15%,nt,nt,20µM*,nt
COc1ccc(CNC(=O)/C=C/c2ccc(S(=O)(=O)NCc3ccco3)cc2)cc1OC,7%,nt,25,45%,-9%
Cc1c(CCCN)c2ccccc2n1Cc1ccccc1,16%,nt,nt,?,nt
CCO[C@@H]1OC(C(=O)N2CCOCC2)=C[C@H](c2ccc(C(F)(F)F)cc2)[C@H]1CCCO,-3%,nt,nt,11%,nt
SMILES,IMPase Li cell,IMPase cell inh,PNC assembly inh,ALDH1A1 block,HPGD block
Cc1cc(C)c2nc3c(c([C@H](O)C4CCCCN4)c2c1)CC/C3=C/c1ccc(Cl)cc1 (stereo not given in full),2%,nt,nt,10%[13.5 µM],-1%
Cc1cccc2cc(C#N)c(SCC(=O)N3CC(=O)Nc4ccccc43)nc12,-8%[38.3 µM],9,-85*,?,-26%
COc1ccc(C(=O)N2CCN(c3ccc([N+](=O)[O-])c(NCCc4ccc(OC)c(OC)c4)c3)CC2)cc1,6%,nt,?,?,-14%
COC(=O)C1=C(C(=O)OC)[C@@H]2N(C)c3ccccc3[C@@]23C[C@@H](CO)N(C(=O)c2cc(C)oc2C)C3=N1,-14%,nt,nt,7%[13.5 µM],-15%
[N-]=[N+]=N[C@@H]1[C@H](O)[C@H](CO)O[C@@H]1n1cnc2c(N)ncnc21,-4%,nt,nt,18%[13.5 µM],-2%
Cn1c(=O)c2sccc2n2c(CCCC(=O)NCc3ccc4c(c3)OCO4)nnc12,-7%[38.3 µM],7,-100*,-7%,-28%
